Among the data in PubChem BioAssay AID371 (SRMLSC, 2006) are growth inhibition values, retold here.

Each structure is given as a SMILES string. In all, about 3,300 compounds went through this assay and about 280 (8.5%) were called active. The entries come from a sample that favours actives as a whole. Values without a mark were called inactive.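 Rule for the calls: active = mean growth inhibition over the two runs of 50% or more; inactive = mean growth inhibition under 50%.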

The experiment can be described thus: A549 NSCLC cell proliferation inhibitors – ATP luminescence, human non-small cell lung line, primary screen (AID 371).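 Note: compound exposure lasted 72 h before the ATP read; 0% = untreated cell signal and 100% = no luminescence left.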 The conditions noted are these: at 10 µM, active compounds read high.
With `Cc1cccc(OCc2nc(C)cc(=O)[nH]2)c1`, the growth inhibition is 1.95%. In the case of `O=C(Nc1cccnc1)c1cccnc1`, the growth inhibition is -4.29%. Turning to `CCOC(=O)c1c(C)[nH]sc1=S`, the growth inhibition is 3.75%. For the compound `Cc1nc2sccn2c(=O)c1CCN1CCC(=C(c2ccccc2)c2ccc(F)cc2)CC1`, the growth inhibition is 88.3% (active). To `CCOC(=O)C1=C(c2ccccc2)NC(SCC(=O)Nc2ccccc2C)=C(C#N)C1c1ccco1` (centres undefined) belongs 38.8%; to `Cn1c(N2CCN(c3ccccn3)CC2)nc2c1c(=O)n(Cc1ccc(Cl)cc1)c(=O)n2C`, 50.6% (active); to `COC(=O)CSc1nc(-c2cccs2)ccc1C#N`, 14.7%. Turning to `O=C1c2ccccc2C(=O)N1CC1c2ccccc2CCN1C(=O)N1CCOCC1` (centres undefined), the growth inhibition is 5.08%. With `CC1(C)Cc2c(C#N)c(N3CCOCC3)nc(-c3ccccc3)c2CO1`, the growth inhibition was 13.6%. To `CCOC(=O)c1[nH]c2ccccc2c1N=CN(CC)CC` belongs 1.27%; to `Cn1c2ccccc2c2nn(-c3ccccc3)c(=O)cc21`, 12.4%; to `CCCCc1nc(NCCNC(=O)c2ccco2)c(C#N)c2c1CSC(C)(C)C2`, 56.1% (active). In the case of `CC[C@H]1CN2CCc3cc(OC)c(OC)cc3[C@@H]2C[C@@H]1C[C@H]1NCCc2cc(OC)c(OC)cc21`, the growth inhibition is 78.5% (active). `CC(C)Cc1nc(N2CCN(C(=O)C(C)C)CC2)c(C#N)c2c1CCC2`: the growth inhibition was 42.3%. To `COc1ccc(C(CC(=O)N2CCOCC2)C(C)C)cc1` (centres undefined) belongs -4.83%; to `Cc1nnc(NCc2n[nH]c(=O)c3ccccc23)c2ccccc12`, 69.7% (active); to `COc1ccc(C(=O)C(CN2CCCC2)c2ccccc2)cc1` (centres undefined), 88.2% (active). In the case of `COc1cccc(C(=O)OCCN(C)C(C)(C)C)c1`, the growth inhibition was 0.03%. To `Cc1ccc(C(=O)/C=C/Nc2cccc(O)c2)cc1` belongs 37.1%; to `COc1ccccc1C(=O)NC(=Nc1nc2ccccc2o1)NC(=O)c1ccccc1OC`, 67.3% (active). To `CCOC(=O)C1=Nc2ccccc2C1=[N+]=[N-]` belongs 61.3% (active); to `Cn1nccc1C(=O)Nc1ccccc1C(=O)O`, 2.72%; to `COc1ccc(CNc2oc(COc3ccccc3Cl)nc2C#N)cc1`, 34.1%. Turning to `Cc1cccn2c(=O)c3cc(C(=O)NCc4cccnc4)c(=N)n(C)c3nc12`, the growth inhibition was -1.19%.

Regarding `Cc1oc2cc(O)ccc2c(=O)c1-c1cnn(-c2ccccc2)c1`, the growth inhibition was 28.4%. In the case of `Cc1ccc(C(=O)C2=C(O)C(=O)N(c3ncccn3)C2c2ccc(Cl)cc2)o1` (centres undefined), the growth inhibition is -6.83%. To `Cn1c(NCC(O)c2ccccc2)nc2c1c(=O)n(Cc1ccc(Cl)c(Cl)c1)c(=O)n2C` (centres undefined) belongs 88% (active); to `COCCCN1C(=O)C(O)=C(C(=O)c2ccco2)C1c1ccc(Br)cc1` (centres undefined), 2.73%. For `CC12CCC(=O)N1c1c(sc3nc(N4CCOCC4)c4c(c13)CCCC4)C(=O)N2` (centres undefined), the growth inhibition was 4.33%. With `Cc1cccc(OCC(=O)NCC(=O)n2nc(C)cc2C)c1`, the growth inhibition is 1.47%.

Consider `Cc1nnc2n(-c3ccccc3)c(=O)c3c4c(sc3n12)COC(C(C)C)C4` (centres undefined), for which the growth inhibition is 13.4%. As to `CCOC(=O)c1c(C)n(C)c2ccc(OC)c(NC(=O)CN3CCCCC3)c12`, the growth inhibition was 6.99%. With `COc1cccc(C2=CC(c3ccccc3)n3ncnc3N2)c1` (centres undefined), the growth inhibition is 11.9%. Turning to `Cn1c(=O)c2c(nc(Oc3ccc4c(c3)OCO4)n2Cc2ccc(F)cc2)n(C)c1=O`, the growth inhibition was 17.7%. To `COc1ccccc1-c1cc(-c2cc(Cl)ccc2O)n[nH]1` belongs 15%; to `CCOc1ccc(S(=O)(=O)N(C)CCO)cc1-c1nc2c(C(C)(C)C)nn(C)c2c(=O)[nH]1`, 22%.

`O=C(NCCN1CCOCC1)c1cc2n(n1)C(C(F)(F)F)CC(c1ccc(F)cc1)N2` (centres undefined): the growth inhibition was 2.7%.

On to `COc1ccc(C=NCCCN2CCOCC2)cc1`, for which the growth inhibition is 2.05%. As to `CN=c1sc2ccccc2n1CC(O)COc1ccccc1` (centres undefined), the growth inhibition is 25.3%.

For the compound `O=C(Cc1ccccc1)Nc1cccc(-c2nnc(-c3ccco3)o2)c1`, the growth inhibition was 24%. Turning to `CCN1CCc2c(C#N)c(N3CCOCC3)nc(NCc3ccccc3)c2C1`, the growth inhibition is 23.9%. As to `C=CCNc1nc(N2CCOCC2)c(C#N)c2c1CN(C)CC2`, the growth inhibition was 2.03%.

Regarding `O=C1C2ON(c3ccccc3)C(c3cccnc3)C2C(=O)N1c1ccccc1` (centres undefined), the growth inhibition is -1.13%. Regarding `Nc1nc(Cl)nc2c1ncn2[C@@H]1O[C@H](CO)[C@@H](O)[C@H]1O`, the growth inhibition is 33.3%. For `CN1CCN(C2=Nc3ccccc3Oc3ccc(Cl)cc32)CC1`, the growth inhibition is 18.5%. To `Cc1oc2cc(O)cc(C)c2c(=O)c1-c1cnn(-c2ccccc2)c1` belongs 59% (active); to `CCOC(=O)c1nc2nc(C)c(Cl)c(=O)n2[nH]1`, -2.82%; to `CCc1ccc(NC(=O)CSC2=C(C#N)C(c3ccc4c(c3)OCO4)CC(=O)N2)cc1` (centres undefined), 8.25%. Regarding `COc1ccc(OC)c(C2=Nn3c(nnc3-c3ccco3)SC2)c1`, the growth inhibition was 23.2%. With `O=C(OCCN1CCOCC1)c1ccc2c(c1)OCCO2`, the growth inhibition was -1.1%. Turning to `CC(C)OC(=O)C(C#N)c1nc2ccccc2nc1N1CCCC1` (centres undefined), the growth inhibition is 18.3%. As to `COCCc1ccc(OCC(O)CNC(C)C)cc1` (centres undefined), the growth inhibition is 1.47%. To `Cn1c(Cl)cnc1C1CC(=O)c2cc(Cl)ccc2O1` (centres undefined) belongs 62.9% (active). On to `c1ccc(-n2ncc3c(NCC4CCCO4)ncnc32)cc1` (centres undefined), for which the growth inhibition is 33.8%. As for `C/C(=N\O)c1ccc2[nH]ccc2c1`, the growth inhibition is 9.01%. For the compound `CNCCCC12CCC(c3ccccc31)c1ccccc12`, the growth inhibition is 52.9% (active). As to `CCOC(=O)CNC(=O)CCCCCC(=O)NCC(=O)OCC`, the growth inhibition was -12.7%. To `CN(C)CCCN1c2ccccc2Sc2ccc(C(F)(F)F)cc21` belongs 90.7% (active); to `Cc1nc(N2CCOCC2)c(C#N)c2c1COC(C)(C)C2`, 12.7%; to `Cc1ccc2[nH]c3c(c2c1)CN(C(=O)CN1CC(C)OC(C)C1)CC3` (centres undefined), 3.04%. With `COc1cccc(COc2nc3c(c(=O)n(C)c(=O)n3C)n2C)c1`, the growth inhibition is 29.5%. Take `CSc1nc(C)c2c(c1C#N)CCCC2`: the growth inhibition is 11.1%. In the case of `O=C(C1=C(O)C(=O)N(CCN2CCOCC2)C1c1cccnc1)c1cc2ccccc2o1` (centres undefined), the growth inhibition is 3.18%. Turning to `CCCCOc1ccc(-c2nnc(N)s2)cc1`, the growth inhibition was 21.4%.

Consider `COc1cccc(-c2nc(NCc3ccco3)c3ccccc3n2)c1O`, for which the growth inhibition is 9.14%.

As for `N#CCc1nc2c3c4c(sc3ncn2n1)CCCC4`, the growth inhibition is 9.82%. As to `CN1C(=O)c2c(sc3c2CCCC3)NC1c1ccccc1O` (centres undefined), the growth inhibition was 27.8%. On to `COC(=O)c1ccccc1N1C(=O)[C@@H]2C(c3ccc(Br)cc3)=NO[C@@H]2C1=O`, for which the growth inhibition was 3.29%.

Take `CN1CCc2c(C#N)c(N3CCCCC3)nc(N3CCOCC3)c2C1`: the growth inhibition is 3.07%. To `CC1(C(=O)CSc2nc3ccccc3s2)CCC(=O)O1` (centres undefined) belongs 3.38%; to `Cc1ccc2cc(CNC(C)C)c(=O)[nH]c2c1`, 2.25%. On to `Cc1ccc(CNC(=O)c2cc3c(=O)n4ccccc4nc3n(CC3CCCO3)c2=N)cc1` (centres undefined), for which the growth inhibition was 44.3%. Regarding `Nc1nc(F)nc2c1ncn2[C@@H]1O[C@H](CO)[C@@H](O)[C@@H]1O`, the growth inhibition was 73.1% (active). To `N/C(=N\S(=O)(=O)c1ccc(Cl)s1)c1ccccc1` belongs 13.5%; to `NS(=O)(=O)c1ccc(C(=O)O)cc1`, -6.06%; to `CC(C)(C)C1=Nn2c(nnc2-c2ccco2)SC1`, 2.63%. As for `CC1(C)Cc2c(C#N)c(SCCC#N)nc(N3CCOCC3)c2CS1`, the growth inhibition is 26.4%. `COCCOC(=O)C1=C(C)NC(C)=C(C(=O)OC(C)C)C1c1cccc([N+](=O)[O-])c1` (centres undefined): the growth inhibition is 34.4%. As for `O=c1[nH]c2ccccc2n1CCCN1CCN(C(c2ccccc2)c2ccccc2)CC1`, the growth inhibition is 90.4% (active). To `c1ccc(-c2nnc3n2N=C(c2ccc4c(c2)OCO4)CS3)nc1` belongs 13.4%; to `C[C@]12CC[C@@H]3c4ccc(O[C@@H]5O[C@H](C(=O)O)[C@@H](O)[C@H](O)[C@H]5O)cc4CC[C@H]3[C@@H]1C[C@@H](O)[C@@H]2O`, -8.48%; to `OCCN(CCO)c1ncnc2c1sc1nc(N3CCOCC3)c3c(c12)CCCC3`, 58.3% (active). Turning to `CC(C)OC(=O)C(C#N)c1nc2ccccc2nc1N1CCN(Cc2ccc3c(c2)OCO3)CC1` (centres undefined), the growth inhibition is 3.13%. Take `COc1ccc(NC(=O)Nc2cccc(C(=O)N3CCOCC3)c2)cc1OC`: the growth inhibition was 1.01%.

As to `C#CC1CN(Cc2ccccc2)CC(C#C)N1C` (centres undefined), the growth inhibition was 4.27%. To `CCOC(=O)c1ccc(N=Cc2nc(-c3ccccc3)oc2OC(C)=O)cc1` belongs 55.3% (active); to `CN(C)c1cccc2c(S(=O)(=O)N3CCOCC3)cccc12`, 15.9%. Take `CCSc1nnc(NC(=O)C(C(F)(F)F)C(F)(F)F)s1`: the growth inhibition was 7.68%. Turning to `FC(F)(F)c1cccc(-n2cccc2/C=N/n2cnnc2)c1`, the growth inhibition is 9.69%.

`COc1ccc(/C=N/n2cncn2)cc1COc1ccc(NC(C)=O)cc1`: the growth inhibition is 5.25%.

Take `N#CC(C#N)C(c1ccsc1)c1c(-c2ccccc2)[nH][nH]c1=O` (centres undefined): the growth inhibition is 7.27%. Consider `CC(=Nc1cccc(O)c1)c1sc2ccccc2c1O`, for which the growth inhibition was 71.6% (active).

For the compound `CCN(CC)c1ncc(C)c(=O)[nH]1`, the growth inhibition was -0.05%. As for `CC[C@H]1OC(=O)C[C@@H](O)[C@H](C)[C@@H](O[C@@H]2O[C@H](C)C[C@H](N(C)C)[C@H]2O)[C@@H](CC=O)C[C@@H](C)C(=O)C=C[C@]2(C)O[C@H]2[C@@H]1C`, the growth inhibition was 24.4%. To `Clc1ccc(Cn2c(CN3CCCC3)nc3ccccc32)cc1` belongs 29.6%; to `N#Cc1c(SCC(N)=O)nsc1SCc1ccc(Cl)cc1`, 23.5%; to `COc1cccc(-c2nc(NC(C)C)c3ccccc3n2)c1O`, 77.9% (active). Take `COC(=O)c1ccn(C(=O)c2ccc(Cl)cc2)n1`: the growth inhibition was 3.19%.

On to `Cn1c(NCc2cccnc2)nc2c1c(=O)n(Cc1ccccc1F)c(=O)n2C`, for which the growth inhibition was 18.8%. As for `Cc1cccn2c(=O)c3cc(C(N)=S)c(=N)n(CCCOC(C)C)c3nc12`, the growth inhibition was 51.3% (active).

For the compound `CCCOC(=O)C1[C@H]2C(=O)N(Cc3ccco3)C[C@]23C=C[C@H]1O3` (some centres undefined), the growth inhibition was 9.74%. Take `Oc1c(I)cc(I)c2cccnc12`: the growth inhibition is 74.1% (active).

As for `O=c1/c(=C\c2cccn2-c2ccccc2)sc2nc3ccccc3n12`, the growth inhibition is 26.5%.

With `CCOc1cccc(-c2nnc3sc(COc4ccccc4)nn23)c1`, the growth inhibition is 3.57%.
